# High-throughput results (PubChem BioAssay)
# D1 antagonist: blocks dopamine activation of the human D1 receptor; AID 504652; activity change, negative = inhibition, % at 10 µM; hit rate 3.2% among 360,000; P21728; HEK293 TREx D1 cells, calcium flux, dopamine EC80; stronger effect = lower value; in the data active means activity change below about -30%; further: on the % scale 0 is the no-effect control and ±100 the full control effect
#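 Kinetic fluorescence of a calcium dye serves as the read-out. D1-expressing Hek293 Trex cells, induced overnight at 30 C, are exposed to compound for 180 s before an EC80 dopamine addition, then read 180 s further.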
# D1 PAM: human D1 dopamine receptor positive modulation; HEK293 TREx D1 cells, calcium flux, dopamine EC20 potentiation; potentiation, % at 10 µM; AID 504651; P21728; hit rate 0.036% among 360,000; in the data active means potentiation above about 30%; further: 0% is about no effect
# D1 ag: agonists of human D1 dopamine receptor | P21728 | HEK293 T-REx D1 cells, calcium flux, agonist mode | activation, % at 2 µM | hit rate 1% among 360,000 | AID 504660; further: 0% is about no effect
#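 Tetracycline-induced HEK293 TREx D1 cells, force-coupled to calcium signalling, were dye-loaded with a no-wash calcium kit. Compound was pin-added after a 10 s baseline. Fluorescence was read kinetically at 1 cycle/s for 180 s, with calcium rises flagged as agonism.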
# TRHR enhancer: TRH receptor (human) allosteric enhancement; P34981; TRHR cells, fluo-8 calcium fluorescence, EC20 TRH enhancement; enhancement, % at 2 µM; hit rate 0.66% among 360,000; AID 493056; in the data active means enhancement above about 30%; further: 0% is about no effect
# Target sequence (P34981 whole entry, looked up): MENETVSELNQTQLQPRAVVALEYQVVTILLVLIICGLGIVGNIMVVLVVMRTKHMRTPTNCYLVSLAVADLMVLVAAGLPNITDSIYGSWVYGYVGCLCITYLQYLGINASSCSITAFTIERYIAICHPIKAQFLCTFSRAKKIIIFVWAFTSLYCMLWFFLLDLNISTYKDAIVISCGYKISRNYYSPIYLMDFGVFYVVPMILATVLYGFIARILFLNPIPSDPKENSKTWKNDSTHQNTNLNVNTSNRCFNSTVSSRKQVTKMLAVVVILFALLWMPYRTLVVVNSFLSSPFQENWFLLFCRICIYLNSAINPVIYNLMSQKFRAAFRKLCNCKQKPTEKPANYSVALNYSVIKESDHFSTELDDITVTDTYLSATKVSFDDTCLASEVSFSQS
#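 Enhancer read-out: after compound pinning and an initial kinetic agonist-mode read, an EC20 of TRH (10 nM final) was injected and fluo-8 calcium signal (Ex 480/Em 530) followed at 1 s/cycle for 100 cycles in TRHR-expressing cells.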
# TRHR ag: TRH receptor (human) agonism; TRHR cells, calcium flux fluo-8, FDSS agonist mode; activation, % at 2 µM; hit rate 0.18% among 360,000; AID 493084; further: 0% is about no effect
#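 TRHR-expressing cells loaded with fluo-8 calcium dye; 23 nL library compound pin-transferred, kinetic FDSS fluorescence (Ex 480/Em 530) recorded about 180 s for agonist-induced calcium release, before a 10 nM TRH EC20 addition for potentiator mode.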
# The depositor's hits bear a star; . = no result given. The list is not random: actives were taken first. Their share in the collection is about 4.6%. Unless noted, no stated cut-off is given here; in the data, active means activation above about 30%; inactive means the rest.
SMILES,D1 antagonist,D1 PAM,D1 ag,TRHR enhancer,TRHR ag
O=C(Nc1ccc2c(c1)C(=O)NC2=O)c1cccc(Cl)c1,-33.0*,-5.5,-0.8,-0.7,-0.7
CN1CCN(C(=O)CCn2c(=O)c3cccn3c3cccnc32)CC1,-0.6,-3.4,5.5,-0.7,0.1
CSc1ccc(CCNC(=O)c2ccc(CS(=O)Cc3ccccc3Cl)o2)cc1 (stereo unspecified),-38.0*,1.0,5.9,-6.9,-0.2
COC(=O)c1ccc(COc2cc(O)c3c(c2)OC(C)(C)CC3=O)cc1,-34.7*,6.0,18.1,3.4,-0.4
Nc1cc(N)nc(CS)n1,-54.0*,2.5,3.4,-2.1,0.4
CC(C)CC(=O)NC(NC(=S)Nc1sc2c(c1C#N)CCCC2)C(Cl)(Cl)Cl (stereo unspecified),-31.7*,-7.1,13.3,-5.7,0.4
COc1cccc(NC(=O)N2CCN(c3cccc(C)c3)C(C)C2)c1 (stereo unspecified),-82.6*,-10.9,29.8,2.5,-0.5
O=C(/C=C/c1ccnc2ccccc12)c1cccs1,2.2,5.6,-0.1,-2.4,-0.2
COc1ccc(/C=N/n2c(C)nc3sc(C)c(C)c3c2=O)cc1OC,-9.9,1.3,0.5,5.4,0.7
O=C(COC(=O)c1ccc(Br)cc1)NCc1ccc(F)cc1,13.7,-1.4,-2.5,2.0,-0.6
Cc1ccc(CNC(=O)C2CCC(=O)N(CCc3ccccc3)C2)s1 (stereo unspecified),17.4,-2.5,4.9,6.6,-0.9
COc1cccc(CN(C)C(=O)CCN=C2NS(=O)(=O)c3ccccc32)c1OC,10.0,-1.8,0.2,5.4,0.2
Cc1nc(N2CCCC2)c2nnn(Cc3ccccc3Cl)c2n1,2.9,1.3,1.1,2.1,-0.4
CC(C)(C)OC(=O)N1CCN(C(=O)Cn2cc(CCO)nn2)CC1,0.0,-2.9,0.7,2.4,0.8
COc1cccc(NC(=S)N(CCC(C)C)C(C)c2ccncc2)c1 (stereo unspecified),0.9,-2.2,-0.8,-2.1,0.1
COc1ccc2oc(C(=O)NCCC(C)C)c(C)c2c1,3.8,-3.5,-1.7,6.1,-0.1
CNc1ccc(Oc2c(F)c(F)nc(F)c2F)cc1,-6.7,-5.2,2.3,-10.4,0.1
COc1ccc(CCN2CC(C(=O)NCc3ccco3)CC2=O)cc1OC (stereo unspecified),-1.8,8.7,3.5,22.5,0.1
O=C(CCCc1nc(-c2ccccc2)no1)Nc1cccnc1,-17.3,-9.7,6.2,8.9,0.1
COc1ccccc1/C=C/C(=O)NCC(=O)N/N=C/c1ccc2c(c1)OCO2,6.2,4.3,-3.5,-1.7,0.2
CC(C)CC1C(C#N)=C(N)SC(N)=C1C#N,-8.6,-3.3,38.4*,4.1,-0.7
Cc1cccc(-c2nnc(-c3cccc(NC(=O)Cc4cccs4)c3)o2)c1,-40.3*,0.8,4.0,-6.3,0.2
CC(C)N1CCN(Cc2ccncc2)CC1CCO (stereo unspecified),3.7,-4.5,3.2,-5.7,0.9
O=c1/c(=C/c2ccc(O)c([N+](=O)[O-])c2)sc2nc3ccccc3n12,-2.0,-8.0,6.9,-0.5,0.4
COc1cccc(NC(=S)NCCC(c2ccccc2)c2ccccc2)c1,-49.9*,-9.0,19.7,6.2,-2.3
SMILES,D1 antagonist,D1 PAM,D1 ag,TRHR enhancer,TRHR ag
O=C(CN1CC(=O)Nc2ccccc21)Nc1ccc(F)c(F)c1,-39.3*,-14.8,1.0,9.0,-2.2
Cc1cccc(OCC(O)Cn2c(=N)n(Cc3ccccc3)c3ccccc32)c1 (stereo unspecified),-3.1,-3.5,67.5*,0.4,2.5
COC(=O)[C@H]1[C@H]2C[C@@H]3c4[nH]c5cc(OC)ccc5c4CCN3C[C@H]2C[C@@H](OC(=O)/C=C/c2cc(OC)c(OC)c(OC)c2)[C@@H]1OC,1.6,7.2,1.5,-5.8,-1.0
Cc1ccc(S(=O)(=O)NCC2CCC(C(=O)NCc3ccccn3)CC2)cc1 (stereo unspecified),27.2,-3.4,3.2,23.5,-0.5
COc1ccc(C(C(=O)NCc2ccccc2)N(C(=O)c2snc(C(N)=O)c2N)C2CCCC2)cc1 (stereo unspecified),-12.5,.,6.1,10.9,-0.7
COc1cccc(-c2nc3ccc(O)cc3c(=O)o2)c1,0.1,3.8,1.9,35.8*,0.0
COc1cccc(CC(=O)OC(C)C(=O)Nc2ccc(Cl)cn2)c1 (stereo unspecified),-34.8*,-2.0,3.9,-4.8,-0.9
O=C(Cn1ncc2c3ccccc3n(Cc3ccc(F)cc3)c2c1=O)N1CCN(c2ncccn2)CC1,5.9,2.8,4.8,-2.5,-0.2
COc1cc(C(CCN2CCN(c3ccccc3)CC2)c2c(OC)cc(OC)c3c(C)cc(=O)oc23)cc(OC)c1OC (stereo unspecified),-81.2*,-13.3,0.4,0.2,-0.1
CCc1cccc(C)c1NC(=O)c1cc(S(=O)(=O)N(Cc2ccc(C(=O)OC)cc2)Cc2ccc(OC)c(OC)c2)ccc1F,-37.9*,1.7,5.2,-8.8,0.4
CCCCOC(=O)c1ccc(NC(=O)/C(C#N)=C/c2ccc(-c3ccccc3)o2)cc1,-0.2,7.1,127.5*,7.0,47.3*
O=C(c1cc(COc2ccc(F)cc2Cl)on1)N1CCN(C2CCCC2)CC1,-44.2*,-2.7,15.2,4.7,-0.9
CCn1nnc2cc(C(=O)N(CCOC)CC(=O)Nc3cccc(C)c3C)ccc21,-13.5,2.5,3.0,0.5,0.4
CC1=CC(=C(C#N)C#N)C=C(C)N1Cc1ccc(Cl)cc1,-8.2,-2.3,8.7,-8.5,0.6
O=C(COC(=O)c1ccc2c(c1[N+](=O)[O-])C(=O)c1ccccc1C2=O)NC1CC1,-4.6,-2.6,-0.1,0.2,-0.1
O=C(CCC(=O)N(CC(=O)NC1CCCC1)C1CCCCC1)Nc1ccccn1,-46.3*,-6.8,8.0,5.7,0.2
COCC(C)n1c(C)cc(C(=O)COC(=O)c2n[nH]c3ccccc23)c1C (stereo unspecified),-48.5*,-4.9,3.6,1.5,1.4
COc1cc(NC(=O)c2ccc(F)cc2)ccc1NC(=O)c1cc2ccccc2o1,-33.2*,-8.8,0.9,6.1,-0.3
COc1ccccc1N1CCN(Cc2cc(=O)c(OCC(=O)Nc3ccccc3)co2)CC1,2.5,0.2,2.2,7.2,-1.0
COc1ccc(NC(=O)c2ccc(-c3ccccc3)cc2)cc1S(=O)(=O)N1CCOCC1,-30.2*,-5.1,6.2,-4.1,0.5
CCCCCOC(=O)C1=C(C)NC(=O)NC1c1ccc(N(C)C)cc1 (stereo unspecified),28.6,0.2,2.5,0.7,-0.4
CN1CCc2c(sc3c2c(=O)n(-c2ccc(Cl)cc2)c2nncn32)C1,-59.8*,-6.8,0.4,-0.6,0.5
O=C(CCNC(=O)c1ccco1)Nc1ccccc1OC(F)F,3.4,.,3.3,-6.7,0.6
Cc1ccnc(SCC(=O)N2CCc3ccccc3C2)n1,-3.7,5.2,0.9,-2.6,-0.1
